Test results published in PubChem BioAssay (NCATS).
Inconclusive results are not listed. Active and inactive are the calls of the source. The call rests on the fitted dose curve; in most records, active means well fitted curve in the direction sought with a large enough effect; inconclusive means small, poorly fitted or top-dose-only effect, or another doubt; inactive means no such curve, though single readings can be large; an effect the other way counts as inactive or inconclusive. Non-standard residues stand in square brackets, D forms with d. Residues, ends and D or L forms follow the SMILES beside them. *: point of attachment. Nva = CCC[C@H](N)C(=O)O; Cbz = O=C(OCc1ccccc1)*

Key:
[1] = target: Glutathione peroxidase 1 (Homo sapiens) (UniProt P07203); assay: Primary qHTS Assay for Inhibitors of Recombinant Selenoprotein Glutathione Peroxidase 1 (GPX1) (AID 1845191); further: nearly all actives have a fitted effect of over 65% in size
Procedure, shortened: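 10 nM GPX1 + cpd, 30 min RT; start w/ 1 mM GSH, 0.5 mM cumene hydroperoxide, 0.5 mM NADPH, 100 nM GR, 0.01% BSA; buffer 50 mM Tris-HCl pH 7.5, 2 mM EDTA, 150 mM NaCl; Fl 340/450, 0 & 15 min.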

[2] = target: Phospholipid hydroperoxide glutathione peroxidase GPX4 (Homo sapiens) (UniProt P36969); assay: Primary qHTS Assay for Inhibitors of Recombinant Selenoprotein Glutathione Peroxidase 4 (GPX4) (AID 1845192); further: nearly all actives have a fitted effect of over 65% in size; further: potency means the concentration at half of the fitted maximal effect
Procedure, shortened: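 NADPH consumption, followed by fluorescence at 340/450 nm between 0 and 15 min, reports GPX4 activity via coupled glutathione reductase (100 nM). Enzyme 200 nM was pre-exposed to compound 30 min; 0.5 mM cumene hydroperoxide and 1 mM GSH served as substrates.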

[3] = Quantitative High-Throughput drug screen in 47 multiple myeloma cell lines against the NCATS MIPE library collection: FR4_PLB cell viability assay (AID 1918924; further: nearly all actives have a fitted effect of over 35% in size; further: potency means the concentration at half of the fitted maximal effect)
Procedure, shortened: (§1)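 Primary qHTS used for cherry-picking: cells at 500/well, library compounds for 48 h (37C, 5% CO2), luminescent ATP assay.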

[4] = Quantitative High-Throughput drug screen in 47 multiple myeloma cell lines against the NCATS MIPE library collection: Delta47_JCRB cell viability assay (AID 1918925; further: nearly all actives have a fitted effect of over 45% in size; further: potency means the concentration at half of the fitted maximal effect)
Procedure, shortened: (§2)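 Myeloma cells (500 per well) were exposed to MIPE 4.0 compounds by pin transfer and incubated 48 hours at 37C, 5% CO2. Viability was read as ATP by CellTiter-Glo luminescence, normalised to DMSO (100%) and media-only (0%) wells.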

[5] = Quantitative High-Throughput drug screen in 47 multiple myeloma cell lines against the NCATS MIPE library collection: EJM_DSMZ cell viability assay (AID 1918926; further: nearly all actives have a fitted effect of over 30% in size; further: potency means the concentration at half of the fitted maximal effect)
Procedure, shortened: as §2

[6] = Quantitative High-Throughput drug screen in 47 multiple myeloma cell lines against the NCATS MIPE library collection: AMO1_DSMZ cell viability assay (AID 1918927; further: nearly all actives have a fitted effect of over 30% in size; further: potency means the concentration at half of the fitted maximal effect)
Procedure, shortened: as §2

[7] = Quantitative High-Throughput drug screen in 47 multiple myeloma cell lines against the NCATS MIPE library collection: ARP1_JJKsccF8 cell viability assay (AID 1918928; further: nearly all actives have a fitted effect of over 40% in size; further: potency means the concentration at half of the fitted maximal effect)
Procedure, shortened: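 Luminescence from CellTiter-Glo, taken after 5 min at room temperature, reports cellular ATP as viability. Cells (500 per well) had been treated 48 h at 37 °C with MIPE 4.0 compounds, scaled between DMSO and medium-only controls.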

[8] = Quantitative High-Throughput drug screen in 47 multiple myeloma cell lines against the NCATS MIPE library collection: ARD_JJKsccE7 cell viability assay (AID 1918929; further: potency means the concentration at half of the fitted maximal effect)
Procedure, shortened: as §2

[9] = target: Luciferin 4-monooxygenase (Photinus pyralis) (UniProt P08659); assay: Primary firefly luciferase (FLuc) qHTS assay for identification of artifact compounds. (AID 1845220); further: nearly all actives have a fitted effect of over 60% in size
Procedure, shortened: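 FLuc 10 nM; luciferin 10 uM; ATP 10 uM; Tris-acetate pH 7.6, Mg-acetate 10 mM; 15 min RT preincubation; 5 min reaction; luminescence.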

[10] = test system: Nanoluciferase (engineered Oplophorus gracilirostris luciferase); assay: Primary Nanoluciferase (NLuc) qHTS assay for identification of artifact compounds. (AID 1845222);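 further: NLuc secreted into diluted conditioned medium of S16 cells; series mostly up to about 54 µM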
Procedure, shortened: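 NLuc from S16 cell medium (1:55) plus test compounds, 15 min, room temperature. Luminescence after Nano-Glo (1:100) addition, 5 min.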

[11] = Primary redox qHTS assay for identification of artifact compounds. (AID 1845223)
Procedure, shortened: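 Amplex Red (25 uM) and HRP (250 mU/mL) in HBSS, with compounds for 15 min, then 250 uM DTT for 30 min, room temperature, dark. Fluorescence 525/598 nm read; normalized to DMSO and 10 uM DA3003; Hill fit.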

[12] = Quantitative High-Throughput drug screen in 47 multiple myeloma cell lines against the NCATS MIPE library collection: Karpas620_DSMZ cell viability assay (AID 1918959); further: nearly all actives have a fitted effect of over 30% in size; further: potency means the concentration at half of the fitted maximal effect
Procedure, shortened: as §1

Sequence of Phospholipid hydroperoxide glutathione peroxidase GPX4 (Homo sapiens) (P36969 whole entry, looked up): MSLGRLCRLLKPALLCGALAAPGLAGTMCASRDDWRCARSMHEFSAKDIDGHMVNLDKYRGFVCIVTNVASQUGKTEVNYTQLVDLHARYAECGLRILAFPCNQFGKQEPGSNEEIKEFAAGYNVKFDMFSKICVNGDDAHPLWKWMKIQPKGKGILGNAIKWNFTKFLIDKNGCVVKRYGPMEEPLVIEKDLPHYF
Sequence of Glutathione peroxidase 1 (Homo sapiens) (P07203 whole entry, looked up): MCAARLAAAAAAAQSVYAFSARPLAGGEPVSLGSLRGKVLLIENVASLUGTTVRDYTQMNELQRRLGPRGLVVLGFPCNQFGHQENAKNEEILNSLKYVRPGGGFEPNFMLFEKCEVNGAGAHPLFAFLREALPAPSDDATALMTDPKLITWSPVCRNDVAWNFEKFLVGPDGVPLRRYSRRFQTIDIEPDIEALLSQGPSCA

With COc1cccc2c1C(=O)c1c(O)c3c(c(O)c1C2=O)C[C@@](O)(C(=O)CO)C[C@@H]3O[C@H]1C[C@H](N)[C@@H](O)[C@H](C)O1 the Potency [1] was “inactive”, the Potency [2] was “inactive” and the Potency [3] was 743 nM (active). The Potency [4] was 209 nM (active), the Potency [5] was 0.59 µM (active) and the Potency [6] was 1.18 µM (active). The Potency [7] was 0.469 µM (active) and the Potency [8] was 2.64 µM (active).

With N#Cc1cc(NC(=O)Nc2nnc(-c3ccncc3)s2)ccc1-c1cn[nH]c1 the Potency [1] was “inactive”, the Potency [2] was “inactive” and the Potency [3] was “inactive”. The Potency [4] was “inactive”, the Potency [5] was “inactive” and the Potency [6] was “inactive”. For the same compound, the Potency [8] was “inactive”.

In the case of C[C@H](NCc1ccc(OCc2cccc(F)c2)cc1)C(N)=O, the Potency [1] is reported as “inactive”, the Potency [2] is reported as “inactive” and the Potency [3] is reported as 16600 nM (active). The Potency [4] was 2090 nM (active), the Potency [5] was 9.35 µM (active) and the Potency [6] was 9.35 µM (active). The Potency [7] was 7.43 µM (active) and the Potency [8] was 5.26 µM (active).

With CCOc1cc2c(c(F)c1OCC)C(=N)N(CC(=O)c1cc(N3CCOCC3)c(OC)c(C(C)(C)C)c1)C2 the Potency [1] was “inactive”, the Potency [2] was “inactive” and the Potency [9] was “inactive”. The outcome [10] was “inactive”, the Potency [11] was “inactive” and the Potency [3] was 23500 nM (active). The Potency [5] was 20.9 µM (active) and the Potency [7] was 18.7 µM (active).

With COc1cc2ncnc(Nc3cccc(Br)c3)c2cc1OC the Potency [1] was “inactive”, the Potency [2] was “inactive” and the Potency [3] was 1320 nM (active). For the same compound, the Potency [4] was 1480 nM (active), the Potency [6] was 3.72 µM (active) and the Potency [8] was 16.6 µM (active).

In the case of CCC[C@@H](C=O)NC(=O)[C@H](CC(C)C)NC(=O)[C@H](CC(C)C)NC(=O)OCc1ccccc1 (Cbz-Leu-Leu-[Nva]-aldehyde), the Potency [1] is reported as “inactive”, the Potency [2] is reported as “inactive” and the Potency [3] is reported as 833 nM (active). The Potency [4] was 332 nM (active), the Potency [5] was 1.48 µM (active) and the Potency [6] was 0.296 µM (active). The Potency [8] was 0.332 µM (active) and the Potency [12] was 0.332 µM (active).

With c1ccc(CNc2nc(NCc3ccccc3)c3ccccc3n2)cc1 the Potency [1] was “inactive”, the Potency [2] was “inactive” and the Potency [3] was 23500 nM (active). The Potency [4] was 7430 nM (active), the Potency [5] was 18.7 µM (active) and the Potency [6] was 8.33 µM (active). The Potency [8] was 18.7 µM (active).

For O=C(c1ccc(F)cc1)N1CCC[C@H](c2nc(-c3ccc(F)cc3)no2)C1, the Potency [1] was “inactive”, the Potency [2] was “inactive” and the Potency [3] was “inactive”. The Potency [4] was “inactive”, the Potency [5] was “inactive” and the Potency [6] was “inactive”. For the same compound, the Potency [7] was “inactive”, the Potency [8] was “inactive” and the Potency [12] was “inactive”.

With NC(=NCCCCCCN=C(N)N=C(N)Nc1ccc(Cl)cc1)N=C(N)Nc1ccc(Cl)cc1 the Potency [1] was “inactive”, the Potency [2] was “inactive” and the Potency [3] was 16600 nM (active). The Potency [4] was 2640 nM (active), the Potency [5] was 2.64 µM (active) and the Potency [6] was 23.5 µM (active). The Potency [7] was 8.33 µM (active) and the Potency [12] was 18.7 µM (active).

For CC(=O)O[C@H]1C[C@@H]2CC[C@H]3[C@H]4C[C@H]([N+]5(C)CCCCC5)[C@@H](OC(C)=O)[C@@]4(C)CC[C@@H]3[C@@]2(C)C[C@H]1[N+]1(C)CCCCC1, the Potency [1] was “inactive”, the Potency [2] was “inactive” and the Potency [3] was “inactive”. For the same compound, the Potency [4] was “inactive”, the Potency [5] was “inactive” and the Potency [7] was “inactive”. For the same compound, the Potency [8] was “inactive”.

With CN(C)c1ccc2cc(C(=O)N[C@@H](CCCN=C(N)CCl)C(=O)NCc3ccccc3)ccc2c1 the Potency [1] was “inactive”, the Potency [2] was “inactive” and the Potency [3] was 11800 nM (active). The Potency [4] was 18700 nM (active), the Potency [5] was 1.32 µM (active) and the Potency [7] was 18.7 µM (active). The Potency [8] was 4.18 µM (active) and the Potency [12] was 5.9 µM (active).

For CC(C)(C)c1nc2c3cc[nH]c(=O)c3c3cc(F)ccc3c2[nH]1, the Potency [1] was “inactive”, the Potency [2] was “inactive” and the Potency [3] was 833 nM (active). The Potency [4] was 3320 nM (active), the Potency [5] was 2.96 µM (active) and the Potency [12] was “inactive”.

In the case of N#Cc1c(NC(=O)c2cccc3ccccc23)sc2c1CCCC2, the Potency [1] is reported as “inactive”, the Potency [2] is reported as “inactive” and the Potency [3] is reported as 209 nM (active). For the same compound, the Potency [4] was 418 nM (active), the Potency [6] was 0.118 µM (active) and the Potency [7] was 0.418 µM (active). For the same compound, the Potency [8] was 0.296 µM (active).

With NC(=O)N1CCC(CC(=O)N2CCC([C@H]3c4ncc(Br)cc4CCc4cc(Cl)cc(Br)c43)CC2)CC1 the Potency [1] was “inactive”, the Potency [2] was “inactive” and the Potency [3] was 20900 nM (active). For the same compound, the Potency [4] was 8330 nM (active), the Potency [5] was 20.9 µM (active) and the Potency [6] was 7.43 µM (active). The Potency [7] was 13.2 µM (active), the Potency [8] was 2.09 µM (active) and the Potency [12] was 14.8 µM (active).

For Oc1cc2c(cc1O)C1c3ccc(O)c(O)c3OCC1(O)C2 (configuration not stated), the Potency [1] was “inactive”, the Potency [2] was “inactive” and the Potency [3] was “inactive”. The Potency [4] was “inactive”, the Potency [5] was “inactive” and the Potency [6] was “inactive”. The Potency [7] was “inactive”, the Potency [8] was “inactive” and the Potency [12] was “inactive”.

In the case of O=C(O)CCCCC(CCSCc1ccccc1)SCc1ccccc1 (configuration not stated), the Potency [1] is reported as “inactive”, the Potency [2] is reported as 20.2 µM (active) and the Potency [3] is reported as “inactive”. The Potency [4] was “inactive”, the Potency [5] was “inactive” and the Potency [7] was “inactive”.

For CC(C)C[C@H](NC(=O)CNC(=O)c1cc(Cl)ccc1Cl)B1OC(=O)CC(CC(=O)O)(C(=O)O)O1 (some centres not stated), the Potency [1] was “inactive”, the Potency [2] was “inactive” and the Potency [3] was 41.8 nM (active). For the same compound, the Potency [4] was 33.2 nM (active), the Potency [5] was 0.0833 µM (active) and the Potency [6] was 0.0235 µM (active). The Potency [7] was 0.0332 µM (active), the Potency [8] was 0.0526 µM (active) and the Potency [12] was 0.0526 µM (active).

In the case of Oc1ccc(-c2ccc(-c3cc(Nc4cccc(CNC5CC5)c4)n[nH]3)cc2)c(O)c1, the Potency [1] is reported as “inactive”, the Potency [2] is reported as “inactive” and the Potency [3] is reported as 935 nM (active). The Potency [4] was 469 nM (active), the Potency [5] was 0.935 µM (active) and the Potency [7] was 4.18 µM (active). For the same compound, the Potency [8] was 1.18 µM (active) and the Potency [12] was 1.18 µM (active).

With COC[C@H](NC(=O)c1cnc(C)s1)C(=O)N[C@@H](COC)C(=O)N[C@@H](Cc1ccccc1)C(=O)[C@@]1(C)CO1 the Potency [1] was “inactive”, the Potency [2] was “inactive” and the Potency [3] was 46.9 nM (active). The Potency [4] was 37.2 nM (active), the Potency [5] was 0.166 µM (active) and the Potency [6] was 0.0264 µM (active). For the same compound, the Potency [7] was 0.0743 µM (active), the Potency [8] was 0.0526 µM (active) and the Potency [12] was 0.0469 µM (active).

In the case of COc1ccc(C[C@@H](C)[C@@H](C)Cc2ccc(OC)c(OC)c2)cc1OC, the Potency [1] is reported as “inactive”, the Potency [2] is reported as “inactive” and the Potency [3] is reported as 118 nM (active). For the same compound, the Potency [4] was 296 nM (active) and the Potency [7] was 0.132 µM (active).
